{
  "source": "PubChem BioAssay (NCATS)",
  "note": "Records with an inconclusive call do not appear. Calls of active or inactive are those of the source. Unless noted, calls follow the shape of the full dose curve.",
  "data": [
    {"experiment": "Dual reporter qHTS for antagonist of Pregnane X Receptor (hPXR) against the NCATS DSHEA and TCM libraries: Fluorescence Readout (AID 1920061; active = well fitted curve in the direction sought with a large enough effect; also: 0% is about no effect)", "conditions": "PXR dual reporter cells, antagonist mode; series mostly up to 22 µM; activity change, negative = inhibition: at the top concentration", "summary_of_the_method": "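Antagonist mode: rifampicin 2 uM final co-added with compounds to hPXR-LucHepG2 cells for 24 h at 37C. Viability by CellTiter-Fluor, Ex/Em 405/540 nm, 1 h; reporter by ONE-Glo luminescence.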", "values": [
      {"smiles": "OC[C@H]1O[C@@H](OC[C@H]2O[C@@H](OC/C=C/c3ccccc3)[C@H](O)[C@@H](O)[C@@H]2O)[C@@H](O)[C@@H]1O", "activity change, negative = inhibition": "12.8% (inactive)"},
      {"smiles": "C[C@@]12CC[C@@H]3[C@@](CC[C@H]4[C@@]3(C)CCC[C@@]4(C)C(=O)O)(CC1=O)C2", "activity change, negative = inhibition": "9% [at 40 µM] (inactive)"},
      {"smiles": "CC1CC[C@]2(C(=O)O)CC[C@]3(C(=O)O)C(=CCC4[C@@]5(C)CC[C@H](OC6OC(C)C(O)C(OC7OC(CO)C(O)C(O)C7O)C6O)C(C)(C)C5CC[C@]43C)C2C1C", "note": "(some centres not stated)", "activity change, negative = inhibition": "-1.47% (inactive)"},
      {"smiles": "CC(C)=CCC[C@](C)(O)[C@H]1CC[C@]2(C)[C@@H]1[C@H](O)CC1[C@@]3(C)CC[C@H](O)C(C)(C)[C@@H]3[C@@H](O[C@@H]3O[C@H](CO)[C@@H](O)[C@H](O)[C@H]3O[C@@H]3O[C@H](CO)[C@@H](O)[C@H](O)[C@H]3O)C[C@]12C", "note": "(some centres not stated)", "activity change, negative = inhibition": "0.917% (inactive)"},
      {"smiles": "CC(C)=CCC(O)/C(C)=C/CO[C@@H]1O[C@H](CO)[C@@H](O)[C@H](O)[C@H]1O", "note": "(some centres not stated)", "activity change, negative = inhibition": "-0.339% [at 40 µM] (inactive)"},
      {"smiles": "CC(C)=CCC[C@](C)(O[C@@H]1O[C@H](CO[C@@H]2O[C@H](CO)[C@@H](O)[C@H](O)[C@H]2O)[C@@H](O)[C@H](O)[C@H]1O)C1CC[C@]2(C)[C@@H]1[C@H](O)CC1[C@@]3(C)CC[C@H](O[C@@H]4O[C@H](CO)[C@@H](O)[C@H](O)[C@H]4O[C@@H]4O[C@H](CO)[C@@H](O)[C@H](O)[C@H]4O)C(C)(C)[C@@H]3CC[C@]12C", "note": "(some centres not stated)", "activity change, negative = inhibition": "2.38% [at 8.32 µM] (inactive)"}
    ]},
    {"experiment": "qHTS drug screen for cell cycle checkpoint inhibitors in PARPi-resistant BRCA-mutant ovarian cancer cell lines. (AID 1963452); also: potency is read from the fitted curve at half-maximal effect", "conditions": "PEO1/OlaR viability, CellTiter-Glo luminescence, 96 h", "summary_of_the_method": "(§1)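 PEO1, PEO4 and PEO1/OlaR ovarian cancer cells, 600 per well, exposed 96 h at 37C to a dilution series. Viability read by CellTiter-Glo luminescence, normalized to DMSO and empty wells; activity summarized as Z-AUC.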", "values": [
      {"smiles": "CO[C@@H](C)Cn1c(=O)n(C)c2cnc3ccc(-c4cncc(C(C)(C)O)c4)cc3c21", "Potency": "2.19 µM (active)"},
      {"smiles": "CCN1CCN(Cc2ccc(NC(=O)Nc3ccc(Oc4cc(NC)ncn4)cc3)cc2C(F)(F)F)CC1", "Potency": "4.9 µM (active)"},
      {"smiles": "COc1cc(OC)c(/C=C/S(=O)(=O)Cc2ccc(OC)c(NCC(=O)O)c2)c(OC)c1", "Potency": "0.0195 µM (active)"},
      {"smiles": "NC[C@@](O)(c1ccc(Cl)cc1)c1ccc(-c2cn[nH]c2)cc1", "Potency": "13.8 µM (active)"}
    ]},
    {"experiment": "qHTS drug screen for cell cycle checkpoint inhibitors in PARPi-resistant BRCA-mutant ovarian cancer cell lines. (AID 1963452); also: potency is read from the fitted curve at half-maximal effect", "conditions": "PEO1/OlaR viability, CellTiter-Glo luminescence, 96 h; stronger effect = lower value", "summary_of_the_method": "as §1", "values": [
      {"smiles": "c1cc(Nc2cc(C3CC3)[nH]n2)nc(Nc2ccc3nc[nH]c3c2)n1", "Z-AUC": "-1.72 (inactive)"},
      {"smiles": "CCN1CCN(Cc2ccc(Nc3ncc(F)c(-c4cc(F)c5nc(C)n(C(C)C)c5c4)n3)nc2)CC1", "Z-AUC": "0.0865 (inactive)"},
      {"smiles": "O=C(c1ccc(/C=C/c2n[nH]c3ccccc23)cc1)N1CCNCC1", "Z-AUC": "-0.885 (inactive)"},
      {"smiles": "O=C(C(c1ccccc1)c1ccccc1)N1CCN(CC(O)COc2cccc3ncccc23)CC1", "note": "(configuration not stated)", "Z-AUC": "0.889 (inactive)"},
      {"smiles": "Cc1cc(O)c(-c2ccc([C@@H](C)CN(C)C)cc2)c2c1[nH]c(=O)c1sccc12", "Z-AUC": "-1.8 (inactive)"},
      {"smiles": "CN1CCN(c2ccc(C(=O)Nc3n[nH]c4ccc(Cc5cc(F)cc(F)c5)cc34)c(NC3CCOCC3)c2)CC1", "Z-AUC": "-0.903 (inactive)"},
      {"smiles": "CCNCc1nc2c(N)nc3ccccc3c2n1CC(C)(C)O", "Z-AUC": "-0.12 (inactive)"},
      {"smiles": "COc1cc2c(NC3CCN(CC4CCCCC4)CC3)nc(N3CCCN(C(C)C)CC3)nc2cc1OCCCN1CCCCC1", "Z-AUC": "0.256 (inactive)"},
      {"smiles": "CN1CCN(C(=O)c2ccc3cc(CCNc4ncnc5ccc(C#N)cc45)ccc3c2)CC1", "Z-AUC": "-0.0214 (inactive)"},
      {"smiles": "Clc1cc2c(NC3CCCC3)nnc(-c3ccncc3)c2cc1Cl", "Z-AUC": "-0.0819 (inactive)"},
      {"smiles": "C=CC(=O)Nc1cccc(Nc2nc(Nc3ccc(N4CCN(C(C)=O)CC4)cc3OC)ncc2C(F)(F)F)c1", "Z-AUC": "-0.226 (inactive)"},
      {"smiles": "O=C(O)c1ccc(CN2CCC(CN[C@@H]3C[C@H]3c3ccccc3)CC2)cc1", "Z-AUC": "-0.0301 (inactive)"},
      {"smiles": "COC(=O)N[C@@H](C)CNc1nccc(-c2cn(C(C)C)nc2-c2cc(Cl)cc(NS(C)(=O)=O)c2F)n1", "Z-AUC": "-0.294 (inactive)"},
      {"smiles": "COc1ccc(C(=O)C2CCN(CC(=O)N(Cc3nc4c(c(=O)[nH]3)COCC4)CC3CC3)CC2)cc1", "Z-AUC": "-0.974 (inactive)"},
      {"smiles": "C[C@H](Nc1ncnc2nc[nH]c12)c1cc2ccc(F)cc2nc1-c1ccccn1", "Z-AUC": "-0.541 (inactive)"},
      {"smiles": "CC#CC(=O)N1CCC[C@H]1c1nc(-c2ccc(C(=O)Nc3ccccn3)cc2)c2c(N)nccn12", "Z-AUC": "-0.264 (inactive)"},
      {"smiles": "C=C1C(=O)O[C@H]2[C@H]1CC/C(C)=C/CC[C@@]1(C)O[C@@H]21", "Z-AUC": "1.08 (inactive)"},
      {"smiles": "COc1ccc(Cl)c(Nc2nc3ccccc3nc2NS(=O)(=O)c2cccc(NC(=O)C(C)(C)N)c2)c1", "Z-AUC": "-0.00434 (inactive)"},
      {"smiles": "CS(=O)(=O)c1ccc(-c2nnc(/C=C/c3nnc(-c4ccc(C#N)cc4)o3)n2-c2ccccc2Cl)nc1", "Z-AUC": "-0.316 (inactive)"}
    ]},
    {"experiment": "qHTS drug screen for cell cycle checkpoint inhibitors in PARPi-resistant BRCA-mutant ovarian cancer cell lines. (AID 1963452); also: potency is read from the fitted curve at half-maximal effect", "conditions": "PEO1/OlaR viability, CellTiter-Glo luminescence, 96 h; measured here: PEO1 parental Z-AUC; stronger effect = lower value", "summary_of_the_method": "as §1", "values": [
      {"smiles": "CO[C@@H](C)Cn1c(=O)n(C)c2cnc3ccc(-c4cncc(C(C)(C)O)c4)cc3c21", "Z-AUC": -2.24},
      {"smiles": "c1cc(Nc2cc(C3CC3)[nH]n2)nc(Nc2ccc3nc[nH]c3c2)n1", "Z-AUC": -2.08},
      {"smiles": "CCN1CCN(Cc2ccc(NC(=O)Nc3ccc(Oc4cc(NC)ncn4)cc3)cc2C(F)(F)F)CC1", "Z-AUC": -1.75},
      {"smiles": "CCN1CCN(Cc2ccc(Nc3ncc(F)c(-c4cc(F)c5nc(C)n(C(C)C)c5c4)n3)nc2)CC1", "Z-AUC": 0.712},
      {"smiles": "O=C(c1ccc(/C=C/c2n[nH]c3ccccc23)cc1)N1CCNCC1", "Z-AUC": -0.223},
      {"smiles": "O=C(C(c1ccccc1)c1ccccc1)N1CCN(CC(O)COc2cccc3ncccc23)CC1", "note": "(configuration not stated)", "Z-AUC": 0.623},
      {"smiles": "Cc1cc(O)c(-c2ccc([C@@H](C)CN(C)C)cc2)c2c1[nH]c(=O)c1sccc12", "Z-AUC": -2.07},
      {"smiles": "CN1CCN(c2ccc(C(=O)Nc3n[nH]c4ccc(Cc5cc(F)cc(F)c5)cc34)c(NC3CCOCC3)c2)CC1", "Z-AUC": -1.2},
      {"smiles": "CCNCc1nc2c(N)nc3ccccc3c2n1CC(C)(C)O", "Z-AUC": 0.65},
      {"smiles": "COc1cc2c(NC3CCN(CC4CCCCC4)CC3)nc(N3CCCN(C(C)C)CC3)nc2cc1OCCCN1CCCCC1", "Z-AUC": 0.301},
      {"smiles": "COc1cc(OC)c(/C=C/S(=O)(=O)Cc2ccc(OC)c(NCC(=O)O)c2)c(OC)c1", "Z-AUC": -2.09},
      {"smiles": "CN1CCN(C(=O)c2ccc3cc(CCNc4ncnc5ccc(C#N)cc45)ccc3c2)CC1", "Z-AUC": -0.289},
      {"smiles": "Clc1cc2c(NC3CCCC3)nnc(-c3ccncc3)c2cc1Cl", "Z-AUC": 0.551},
      {"smiles": "C=CC(=O)Nc1cccc(Nc2nc(Nc3ccc(N4CCN(C(C)=O)CC4)cc3OC)ncc2C(F)(F)F)c1", "Z-AUC": 0.717},
      {"smiles": "O=C(O)c1ccc(CN2CCC(CN[C@@H]3C[C@H]3c3ccccc3)CC2)cc1", "Z-AUC": 1.03},
      {"smiles": "COC(=O)N[C@@H](C)CNc1nccc(-c2cn(C(C)C)nc2-c2cc(Cl)cc(NS(C)(=O)=O)c2F)n1", "Z-AUC": -0.151},
      {"smiles": "COc1ccc(C(=O)C2CCN(CC(=O)N(Cc3nc4c(c(=O)[nH]3)COCC4)CC3CC3)CC2)cc1", "Z-AUC": -0.643},
      {"smiles": "C[C@H](Nc1ncnc2nc[nH]c12)c1cc2ccc(F)cc2nc1-c1ccccn1", "Z-AUC": -0.257},
      {"smiles": "CC#CC(=O)N1CCC[C@H]1c1nc(-c2ccc(C(=O)Nc3ccccn3)cc2)c2c(N)nccn12", "Z-AUC": 0.632},
      {"smiles": "C=C1C(=O)O[C@H]2[C@H]1CC/C(C)=C/CC[C@@]1(C)O[C@@H]21", "Z-AUC": 0.881},
      {"smiles": "NC[C@@](O)(c1ccc(Cl)cc1)c1ccc(-c2cn[nH]c2)cc1", "Z-AUC": -1.09},
      {"smiles": "COc1ccc(Cl)c(Nc2nc3ccccc3nc2NS(=O)(=O)c2cccc(NC(=O)C(C)(C)N)c2)c1", "Z-AUC": 0.542},
      {"smiles": "CS(=O)(=O)c1ccc(-c2nnc(/C=C/c3nnc(-c4ccc(C#N)cc4)o3)n2-c2ccccc2Cl)nc1", "Z-AUC": 0.177}
    ]}
  ]
}
